Numbering of substitutions follows the chain as printed; changes in the protein carry UniProt numbers. In all, about 16,000 sequences were measured (“ka relative to ugcaugu”: median about 0.096, highest 2% from about 0.35 on). Shown is part of a subset that was picked to be rich in the highest values.

The source of these data is article PMC9911399, “Two distinct binding modes provide the RNA-binding protein RbFox with extraordinary sequence specificity”.

B1: CCUUAUC (DNA:RNA)
RNA: GGGAGACCGGAAUUCAGAUUGUCCCCUUAUCUUAAAUCCCGUCGUAGCCACCA
DNA 1: CAATCTGAATTCCGGTCTCCC
DNA 2: TGGTGGCTACGACGGGATT
B2: AAAUGUC (DNA:RNA)
RNA: B1 RNA with C25A, C26A, U27A, A29G
DNA 1: CAATCTGAATTCCGGTCTCCC
DNA 2: TGGTGGCTACGACGGGATT
B3: CUAUAGG (DNA:RNA)
RNA: B1 RNA with C26U, U27A, U30G, C31G
DNA 1: CAATCTGAATTCCGGTCTCCC
DNA 2: TGGTGGCTACGACGGGATT
B4: CUGCGUG (DNA:RNA)
RNA: B1 RNA with C26U, U27G, U28C, A29G, C31G
DNA 1: CAATCTGAATTCCGGTCTCCC
DNA 2: TGGTGGCTACGACGGGATT
B5: CCUAGCA (DNA:RNA)
RNA: B1 RNA with U28A, A29G, U30C, C31A
DNA 1: CAATCTGAATTCCGGTCTCCC
DNA 2: TGGTGGCTACGACGGGATT
B6: UCCGUGC (DNA:RNA)
RNA: B1 RNA with C25U, U27C, U28G, A29U, U30G
DNA 1: CAATCTGAATTCCGGTCTCCC
DNA 2: TGGTGGCTACGACGGGATT
B7: UUGCUUG (DNA:RNA)
RNA: B1 RNA with C25U, C26U, U27G, U28C, A29U, C31G
DNA 1: CAATCTGAATTCCGGTCTCCC
DNA 2: TGGTGGCTACGACGGGATT
B8: UCCUUGC (DNA:RNA)
RNA: B1 RNA with C25U, U27C, A29U, U30G
DNA 1: CAATCTGAATTCCGGTCTCCC
DNA 2: TGGTGGCTACGACGGGATT
B9: UUGUUGC (DNA:RNA)
RNA: B1 RNA with C25U, C26U, U27G, A29U, U30G
DNA 1: CAATCTGAATTCCGGTCTCCC
DNA 2: TGGTGGCTACGACGGGATT
B10: GUGCUUG (DNA:RNA)
RNA: B1 RNA with C25G, C26U, U27G, U28C, A29U, C31G
DNA 1: CAATCTGAATTCCGGTCTCCC
DNA 2: TGGTGGCTACGACGGGATT
B11: GUCGUGC (DNA:RNA)
RNA: B1 RNA with C25G, C26U, U27C, U28G, A29U, U30G
DNA 1: CAATCTGAATTCCGGTCTCCC
DNA 2: TGGTGGCTACGACGGGATT
B12: CGGGAUC (DNA:RNA)
RNA: B1 RNA with C26G, U27G, U28G
DNA 1: CAATCTGAATTCCGGTCTCCC
DNA 2: TGGTGGCTACGACGGGATT
B13: CGUCCGU (DNA:RNA)
RNA: B1 RNA with C26G, U28C, A29C, U30G, C31U
DNA 1: CAATCTGAATTCCGGTCTCCC
DNA 2: TGGTGGCTACGACGGGATT
B14: GUCCGGA (DNA:RNA)
RNA: GGGAGACCGGAAUUCAGAUUGUCCGUCCGGAUUAAAUCCCGUCGUAGCCACCA
DNA 1: CAATCTGAATTCCGGTCTCCC
DNA 2: TGGTGGCTACGACGGGATT
B15: CACCGGA (DNA:RNA)
RNA: B14 RNA with G25C, U26A
DNA 1: CAATCTGAATTCCGGTCTCCC
DNA 2: TGGTGGCTACGACGGGATT
B16: GUCCCGU (DNA:RNA)
RNA: B14 RNA with G29C, A31U
DNA 1: CAATCTGAATTCCGGTCTCCC
DNA 2: TGGTGGCTACGACGGGATT
B17: CGUAUCG (DNA:RNA)
RNA: B1 RNA with C26G, U28A, A29U, U30C, C31G
DNA 1: CAATCTGAATTCCGGTCTCCC
DNA 2: TGGTGGCTACGACGGGATT
B18: UGAUAUC (DNA:RNA)
RNA: B1 RNA with C25U, C26G, U27A
DNA 1: CAATCTGAATTCCGGTCTCCC
DNA 2: TGGTGGCTACGACGGGATT
B19: GGAUUGU (DNA:RNA)
RNA: B14 RNA with U26G, C27A, C28U, G29U, A31U
DNA 1: CAATCTGAATTCCGGTCTCCC
DNA 2: TGGTGGCTACGACGGGATT
B20: CGGAUUG (DNA:RNA)
RNA: B1 RNA with C26G, U27G, U28A, A29U, C31G
DNA 1: CAATCTGAATTCCGGTCTCCC
DNA 2: TGGTGGCTACGACGGGATT
B21: UGAUAUA (DNA:RNA)
RNA: B1 RNA with C25U, C26G, U27A, C31A
DNA 1: CAATCTGAATTCCGGTCTCCC
DNA 2: TGGTGGCTACGACGGGATT
B22: GUAUCGU (DNA:RNA)
RNA: B14 RNA with C27A, C28U, G29C, A31U
DNA 1: CAATCTGAATTCCGGTCTCCC
DNA 2: TGGTGGCTACGACGGGATT
B23: UGAUAUG (DNA:RNA)
RNA: B1 RNA with C25U, C26G, U27A, C31G
DNA 1: CAATCTGAATTCCGGTCTCCC
DNA 2: TGGTGGCTACGACGGGATT
B24: GUAUUGU (DNA:RNA)
RNA: B14 RNA with C27A, C28U, G29U, A31U
DNA 1: CAATCTGAATTCCGGTCTCCC
DNA 2: TGGTGGCTACGACGGGATT

For the assay, the target named is T1, RBFOX1 RRM RbFoxmut (Fox-RRM*) (Homo sapiens, UniProt Q9NWB1 109-208, R118D;E147R;N151S;E152T).
T1 sequence: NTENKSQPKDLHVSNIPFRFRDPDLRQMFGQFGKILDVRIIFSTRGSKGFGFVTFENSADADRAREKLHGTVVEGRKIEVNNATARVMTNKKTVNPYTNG
Description: EMSA; HiTS-Eq, 1 nM pool, 10 min; buffer printed only for the single-RNA assays: 10 mM Tris pH 7.5, 150 mM NaCl, 3.4 mM EDTA, 0.001% NP-40, 30 C. Particulars: tags: His6 N-terminal (pET28a); label: 5' 32P. An outline of the steps: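 These values rest on relative association constants, computed from read-count changes of each RNA species versus the control reaction and normalised to the cognate motif. Reads came from free RNA recovered by 8% native PAGE after purified RbFox RRM (wild type or mutant) at increasing concentrations was equilibrated for 10 min in 50 µL with 1 nM of a 5′-radiolabelled pool with 7 randomized nucleotides and DNA-annealed flanks.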
A general note: In EMSA bound probe runs differently from free probe, usually more slowly.
On to B1, for which the binding signal was 0.0522 KA relative to UGCAUGU.
With B2 the figure was 0.145 KA relative to UGCAUGU; with B3, 0.0751 KA relative to UGCAUGU.
B4: the binding signal is 0.232 KA relative to UGCAUGU.
Under B5 stands 0.119 KA relative to UGCAUGU; under B6, 0.084 KA relative to UGCAUGU.
With B7 the figure was 0.503 KA relative to UGCAUGU; with B8, 0.108 KA relative to UGCAUGU; with B9, 0.148 KA relative to UGCAUGU.
B10: the binding signal was 0.511 KA relative to UGCAUGU.
Take B11: the binding signal is 0.167 KA relative to UGCAUGU.
Consider B12, for which the binding signal was 0.141 KA relative to UGCAUGU.
Under B13 stands 0.119 KA relative to UGCAUGU.
As for B14, the binding signal is 0.0725 KA relative to UGCAUGU.
Under B15 stands 0.0666 KA relative to UGCAUGU.
Under B16 stands 0.11 KA relative to UGCAUGU; under B17, 0.263 KA relative to UGCAUGU; under B18, 0.145 KA relative to UGCAUGU.
For the molecule B19, the binding signal was 0.39 KA relative to UGCAUGU.
Under B20 stands 0.522 KA relative to UGCAUGU; under B21, 0.0947 KA relative to UGCAUGU.
Under B22 stands 0.461 KA relative to UGCAUGU.
Under B23 stands 0.437 KA relative to UGCAUGU.
With B24, the binding signal is 0.309 KA relative to UGCAUGU.
